# The campaign covered roughly 2,100 compounds. About 940 (45%) were called active. Inconclusive results (about 48%) are left out. Calls come from the whole dose curve; as a rule, active = well fitted inhibition curve with a large enough effect; inconclusive = small, poorly fitted or top-dose-only effect; inactive = no such curve, though single readings can be large or run the other way. So high a share suggests a set chosen from earlier hits. Some of the results follow.
# Assay: Confirmatory qHTS for Inhibitors of ATXN expression; note: nearly all actives have a fitted effect of over 65% in size
# Conditions: ATXN2-luciferase reporter cells, luminescence, 24 h; series mostly up to 11.5 µM
# Excerpt: PI: Daniel Scoles Ph.D. University of Utah School of Medicine, Salt Lake City, Utah MLPCN Grant: NS073009 Spinocerebellar ataxia type 2 (SCA2) is a multisystem neurodegenerative disease caused by a dominantly acting mutation leading to expansion of a polyQ domain in the ataxin-2 protein (ATXN2). SCA2 patients develop progressive ataxia and later lose function in other neuronal systems. Prominent parkinsonian signs develop in some patients. Like many neurodegenerative disorders, no symptomatic or disease-modifying treatments are known. The primary objective of the proposed research is to identify compounds inhibiting ATXN2 expression and to test them for efficacy in SCA2 mouse models. We have developed a cell-based assay paired with an in vivo mouse model using identical luciferase expression constructs. This approach takes advantage of an ATXN2-luciferase transgene, with the luciferase gene flanked by the upstream and downstream portions of the ATXN2 gene. Here we describe a 5-7 dose quantitative high thoroughput screen (qHTS) for compounds lowering ATXN2 expression. We screened the NIH Molecular Libraries Small Molecule Repository (MLSMR) and NCGC's mechanistically annotated (MIPE) and drug repurposing (NPC) collections of compounds for lowering expression of an ATXN2-luciferase reporter in HEK-293 cells. The assay is a multiplexed cell viability assay to ensure target reduction in the absence of cytotoxicity. Secondary qHTS assays included a CMV-luciferase reporter expressed in HEK-293 cells as well as a biochemical assay using recombinant luciferase to detect inhibitors of the reporter enzyme. Compounds that inhibit ATXN2 expression but is not cytotoxic were selected for confirmatory and secondary screens.
# PROTOCOL TABLE (as described by Inglese J, Shamu CE and Guy RK. 2007) SEQUENCE No. (e.g., 1, 2, 3, etc.); PARAMETER (e.g., Cells, Incubation, Reagent, etc.); VALUE; DESCRIPTION. 1; Cells; 4 uL; white, solid bottom, 1536-well Greiner assay plate. 2; Incubation; 2 hr; 37 degree C in 5% humidified CO2. 3; Compounds; 23 nL; Kalypsis pintool (Wako USA) equipped with a 1536-well pin head. 4; Incubation; 24 hr; 37 degree C in 5% humidified CO2. 5; Reagent; 1 uL; Gly-Phe-7-Amino-4-trifluoromethylcoumarin. 6; Incubation; 30 min; 37 degree C in 5% humidified CO2. 7; Detection; Fluorescence; ViewLux plate reader (PerkinElmer). 8; Reagent; 3 uL; SteadyGlo luciferase solution (Promega). 9; Incubation; 5 min; room temperature. 10; Detection; Luminescence; ViewLux plate reader (PerkinElmer). NOTES (numbers refer to Sequence numbers above) 1. […] expressing ATXN2-luciferase reporter were suspended in phenol-red free DMEM and dispensed in assay plates using a Multidrop Combi dispenser (Thermo Fisher Scientific). Wells containing medium only were plated on each plate, and values were used to normalize (100% inhibition) in the luciferase and CellTiter-Fluor assays. 2. Assay plates were incubated. Evaporation was prevented by covering assay plates with metal lids containing holes to allow gas diffusion. 3. Compounds were added in a dose response manner with the final concentrations of 57, 11.4, 2.28, 0.46, 0.091, 0.018, 0.0037 uM. Vehicle-only plates, with DMSO being pin-transferred to columns 5-48, were inserted uniformly at the beginning and the end of each library to monitor and record any shifts in assay performance. 5. 125 uM Gly-Phe-7-Amino-4-trifluoromethylcoumarin (MP Biomedicals) working concentration was used at a final concentration of 25 uM. 7. To assess cell viability; the assay plates were read using the ViewLux high-throughput CCD imager (PerkinElmer), wherein single end-point fluorescence measurement was acquired (excitation 405/10; emission 540/25 nm). 8. Detection reagent SteadyGlo Luciferase (Promega) was added to the assay plate. 10. Luminescence is then measured on the ViewLux imager equipped with a clear emission filter using a 2 sec exposure. […]
# Potency is the fitted concentration of half-maximal effect.
row,SMILES,Potency
1,Nc1ccc(Oc2ccccc2-c2ccccc2)cc1,2 µM (active)
2,O=C(CNC(=O)c1ccccc1Br)N/N=C/c1cc(Br)ccc1O,2 µM (active)
3,CC(C)CC(=O)NC(c1cccs1)c1ccc2cccnc2c1O (stereo unspecified),0.398 µM (active)
4,N=c1n(CCN2CCCCC2)c2ccccc2n1CC(O)c1ccc(Cl)c(Cl)c1 (stereo unspecified),15.8 µM (active)
5,C/C(=N\NC(=O)C1COc2ccccc2O1)c1ccccn1 (stereo unspecified),0.631 µM (active)
6,O=C(Nc1cccc2c1CCCC2)c1cc([N+](=O)[O-])ccc1Cl,15.8 µM (active)
7,CN(Cc1cnc2nc(N)nc(N)c2n1)c1ccc(C(=O)N[C@@H](CCC(=O)O)C(=O)O)cc1,0.398 µM (active)
8,C[C@@H]1ON(C)[C@H]2C[C@H]3c4[nH]c5ccc(-c6ccc7c(c6)OCO7)cc5c4CCN3C(=O)[C@@H]12,15.8 µM (active)
9,COc1ccc(C(NC(C)=O)c2cc(Cl)c3cccnc3c2O)cc1 (stereo unspecified),1.78 µM (active)
10,CN(C)CCC(c1ccc(Br)cc1)c1ccccn1 (stereo unspecified),inactive
11,O=C(CSc1nnnn1-c1ccccc1)Nc1nsc(-c2ccccc2)n1,inactive
12,Cc1cc(Nc2cccc([N+](=O)[O-])c2)n2c(nc3ccccc32)c1C#N,1.12 µM (active)
13,CC[C@H]1CN2CCc3cc(OC)c(OC)cc3[C@@H]2C[C@@H]1C[C@H]1NCCc2cc(OC)c(OC)cc21,0.0447 µM (active)
14,O=C(Nc1nc(NC(=O)c2ccco2)n(-c2ccccc2)n1)c1ccccc1,3.16 µM (active)
15,O=c1c2c(nc3c(-c4ccc(Cl)cc4)c[nH]n13)CCCC2,1.26 µM (active)
16,O=C(CN1c2cccc3cccc(c23)S1(=O)=O)NCc1ccc(Cl)cc1,inactive
17,OC[C@@H]1[C@@H](c2ccc(F)cc2)C(c2ccccc2)=NN1c1ccccc1,inactive
18,CCC(=O)NC(c1cc(Cl)c2cccnc2c1O)C(C)C (stereo unspecified),2.82 µM (active)
19,CCOc1ccc(CN(C)c2nc(-c3cccnc3)nc3ccccc23)cc1OC,25.1 µM (active)
20,C/C(=N\NC(=O)c1cc(-c2cccnc2)nc2ccccc12)c1ccc(O)cc1O,2.51 µM (active)
21,Cc1ccccc1C(=O)N/N=C/c1ccc([N+](=O)[O-])s1,12.6 µM (active)
22,CCC(C)(C)c1ccc(OCCCC[n+]2ccccc2)c(C(C)(C)CC)c1,3.16 µM (active)
23,Cc1ccc(CN2CCC(c3cc(-c4ccc(Cl)cc4)n[nH]3)CC2)cc1,28.2 µM (active)

row,SMILES,Potency
1,c1ccc(-c2nnc(-c3ccccn3)nc2NC2CCCCC2)cc1,1.12 µM (active)
2,Cc1ccc(C(=O)NC(C)CCc2ccccc2)cc1S(=O)(=O)N1CCOCC1 (stereo unspecified),15.8 µM (active)
3,O=C(N/N=C/c1c(O)n(Cc2ccccc2)c(=O)c2ccccc12)c1cccnc1,15.8 µM (active)
4,Nc1c2ccccc2nc2ccccc12,3.55 µM (active)
5,O=C(N/N=C\c1cc(Cl)ccc1O)c1ccc(S(=O)(=O)N2CCCCC2)cc1,0.708 µM (active)
6,Cc1ccc(-n2c(-c3ccccc3)c[n+]3c2CCc2ccccc2-3)c(C)c1,0.794 µM (active)
7,CC(=O)N1c2ccc(S(=O)(=O)N3CCC(C(=O)Nc4cccc(C(F)(F)F)c4)CC3)cc2CC1C (stereo unspecified),14.1 µM (active)
8,CCc1ccc(N2CC(C(=O)N/N=C/c3cc([N+](=O)[O-])ccc3O)CC2=O)cc1 (stereo unspecified),25.1 µM (active)
9,O=C(COc1ccc(Cl)cc1)N/N=C/c1cccc2cccnc12,25.1 µM (active)
10,Cc1ccccc1NC(=O)CSc1n[nH]c(-c2ccccn2)n1,14.1 µM (active)
11,S=C(NCCCN1CCOCC1)N1CCN(c2nc(-c3ccccc3)cs2)CC1,11.2 µM (active)
12,CC(C)C1C(=O)N(Cc2cn(CCC3OCCO3)nn2)CCS(=O)(=O)N1Cc1ccc(-c2ccc(Cl)cc2)cc1 (stereo unspecified),31.6 µM (active)
13,CCc1sc(C(=O)Nc2nc(-c3ccccn3)cs2)cc1C,8.91 µM (active)
14,COc1ccc(Cc2[nH]n3c(=O)cc(C(C)C)nc3c2-c2ccccc2)cc1,8.91 µM (active)
15,COc1ccc2nc(C)cc(Nc3ccc(N4CCOCC4)cc3)c2c1,15.8 µM (active)
16,O=C(Nc1ccccc1C(=O)Nc1nnc(C(F)(F)F)s1)c1ccccc1Cl,3.55 µM (active)
17,Cc1ccc(SCCC(=O)N/N=C/c2ccccc2O)cc1,3.55 µM (active)
18,CC(=O)NC(c1ccc(C(C)C)cc1)c1ccc2cccnc2c1O (stereo unspecified),0.631 µM (active)
19,C[C@@H]1C[C@@H]2O[C@H]2/C=C\C=C\C(=O)Cc2c(Cl)c(O)cc(O)c2C(=O)O1,0.631 µM (active)
20,CCn1c2ccccc2c2cc(C3C(C#N)=C(N)Oc4n[nH]c(COC)c43)ccc21 (stereo unspecified),2.82 µM (active)
21,C=CCn1c(COc2ccccc2)nnc1SC(C)C(=O)N/N=C/c1cc(Cl)ccc1O (stereo unspecified),3.98 µM (active)
22,CCC1=C(CC2NCCc3ccccc32)CC2c3cc(OC)c(OC)cc3CCN2C1 (stereo unspecified),8.91 µM (active)
23,COc1ccc2c(c1)[nH]c1c(=O)n(/N=C/C3C(C)C=C(C)CC3C)c(=O)[nH]c12 (stereo unspecified),14.1 µM (active)

row,SMILES,Potency
1,COc1ccc(C(=O)C=CNNC(=O)c2ccc(Cl)cc2)cc1,14.1 µM (active)
2,Cc1ccc(/C=C2\SC(=S)N(CCCC(=O)Nc3ccccc3C(=O)O)C2=O)cc1,2.24 µM (active)
3,COc1ccc(CNc2ncnc3c2[nH]c2ccccc23)cc1,8.91 µM (active)
4,Cc1ccc(C(NC(=O)C2CCN(Cc3ccc(Cl)c(Cl)c3)CC2)c2ccccn2)cc1 (stereo unspecified),28.2 µM (active)
5,CC(=O)c1sc(NC(=O)c2cc(-c3ccccc3)nn2-c2ccccc2)nc1C,inactive
6,ClC(Cl)(Cl)c1nc2ccccc2n2nncc12,2.82 µM (active)
7,CC(C)CC(N)c1csc(NC(=O)Nc2ccccc2C(C)(C)C)n1 (stereo unspecified),3.16 µM (active)
8,COc1ccc2nc(C)cc(NCc3cccc(C(F)(F)F)c3)c2c1,14.1 µM (active)
9,CCOC(=O)[C@H]1[C@H]2COc3ccc(OC)cc3[C@@H]2N2C(=O)c3cc(OC)c(OC)cc3NC(=O)[C@@]12C,inactive
10,COc1cccc(N2CCN(c3nc(-c4ccccc4C)cc(=O)[nH]3)CC2)c1,0.398 µM (active)
11,CC(=O)Nc1cccc(-c2ccnc3c2CC(C)(C(=O)Nc2ccc(Cl)cc2)O3)c1 (stereo unspecified),10 µM (active)
12,Cc1ccc(N2CC(C(=O)Nc3nccs3)CC2=O)cc1Cl (stereo unspecified),2.24 µM (active)
13,CCC(CC)C(=O)c1c[nH]c(C(=O)NCc2ccccn2)c1,inactive
14,CC(C)CC(=NNC(=O)c1ccncc1)c1cc(Cl)ccc1O,0.708 µM (active)
15,CCOC(=O)N1CCN(c2ncnc3c2[nH]c2ccc(F)cc23)CC1,8.91 µM (active)
16,CN(C)CCNc1cccc2sc3ccc(O)cc3c(=O)c12,28.2 µM (active)
17,Cc1cnc(NC(=O)CCCc2nc3ccccc3s2)s1,1.41 µM (active)
18,Cc1ccc2nc(-c3ccccn3)c(NC3CCCC3)n2c1,inactive
19,O=C(N/N=C/c1ccc([N+](=O)[O-])o1)c1ccc2c(c1)OCO2,14.1 µM (active)
20,NC(N)=N/N=C/c1ccc2cccc(OCc3ccccc3)c2n1,10 µM (active)
21,O=C(CN1CCCC1)N/N=C/c1c(O)ccc2ccccc12,1.78 µM (active)
22,COc1ccc(CC(N)c2csc(Nc3ccc(C(=O)c4ccccc4)cc3)n2)cc1 (stereo unspecified),inactive
23,CC(Oc1ccc(F)cc1)C(=O)Nc1nc(-c2ccccn2)cs1 (stereo unspecified),2.24 µM (active)

row,SMILES,Potency
1,O=C(Nc1ccc(N2CCN(C(=O)c3ccccc3)CC2)c(Cl)c1)c1ccc(Br)o1,2.51 µM (active)
2,CCN(CC)CCNC1=NCCn2c1cc1cc(OC)ccc12,1.78 µM (active)
3,COc1cccc(/C=N/NC(=O)Cn2nc(C)c([N+](=O)[O-])c2C)c1O,14.1 µM (active)
4,c1ccc(Cn2c(-c3ccccc3)c[n+]3c2SCCC3)cc1,inactive
5,CCOC(=O)c1c(NC(=O)COC(=O)c2ccccc2NC)sc(C(=O)N(C)C)c1C,inactive
6,CCC(=O)NC(=S)NNC(=O)c1ccc(OC)cc1,15.8 µM (active)
7,NS(=O)(=O)c1ccc(N2N=C(c3ccccc3)CC2c2ccc(F)cc2)cc1 (stereo unspecified),inactive
8,COC(=O)C(Cc1ccc(O)cc1)NC(=O)C(C)Oc1ccccc1 (stereo unspecified),inactive
9,COc1ccccc1CNc1nc(NCc2cccc(OC)c2OC)c2sccc2n1,25.1 µM (active)
10,COc1ccc(C2CC(c3ccccc3Cl)=NN2c2ccc(S(N)(=O)=O)cc2)cc1 (stereo unspecified),inactive
11,COc1ccc(/C=N/Nc2cc(N3CCCC3)nc(N3CCCC3)n2)cc1,3.16 µM (active)
12,COc1cccc2c1C(CO)N1C(C#N)C3CC(C(=O)O)C(C1C2)N3C (stereo unspecified),0.282 µM (active)
13,Cc1cc(C)n(-c2nc(Nc3ccccc3C(F)(F)F)nc(-n3nc(C)cc3C)n2)n1,3.16 µM (active)
14,COc1cccc(/C=N/NC(=O)c2c(-c3ccccc3)noc2C)c1O,0.708 µM (active)
15,CCN(CC)CCNC(=O)C1CCN(S(=O)(=O)c2c(C)noc2/C=C/c2ccccc2F)CC1,3.16 µM (active)
16,C=CCn1cnc2c(c1=O)c1nc3ccccc3nc1n2/N=C/c1cc(OC)c(OC)c(OC)c1,14.1 µM (active)
17,O=C(NCCc1csc(-c2cccnc2)n1)c1cccc(Cl)c1,inactive
18,O=C(Nc1nc(-c2ccccn2)cs1)c1ccco1,4.47 µM (active)
19,CCn1c2ccccc2c2cc(NC(=O)COC(=O)C3CCC(=O)N3)ccc21 (stereo unspecified),11.2 µM (active)
20,C=CS(=O)(=O)c1c2cc(OC)ccc2nc2ccc(OC)cc12,28.2 µM (active)
21,O=C(CNC(=O)c1cccc(F)c1)N/N=C/c1cc(Br)ccc1OC(=O)/C=C/c1ccco1,7.94 µM (active)
22,CCSc1nc2ccccc2n1C(=O)/C=C\c1ccc(OC)c(OC)c1,8.91 µM (active)

# Source: PubChem BioAssay AID1745848 (National Center for Advancing Translational Sciences (NCATS), 2022)
